# Reference: the supplement of paper PMC10037445
# Over roughly 2,900 compounds, “NF-kB SEAP reporter activity, fold change vs agonist alone” has its median near 0.99; the highest 2% begin near 2.6. For the sample, the highest values were picked, then their nearest neighbours and some compounds at random.
# Tests used:
# RAW-Dual [1] = experiment: NF-kB SEAP reporter activity, fold change vs agonist alone; cytotoxicity flag (confluency mask): not cytotoxic; higher = enhanced NF-kB activity
# Method in brief: (§1)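 RAW-Dual macrophages (50,000 cells/well in DMEM, 384-well plates) received 50 nL of library stock by pin tool, then a PRR agonist 1 h later, and were kept at 37 °C, 5% CO2. After 20 hours, supernatant was read for IRF by QuantiLuc luminescence and for NF-κB by QuantiBlue absorbance at 620 nm. Reporter activity is fold change over agonist-alone wells. Cytotoxic wells had IncuCyte confluency below 70% of agonist controls in both mask sets.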
# RAW-Dual [2] = experiment: NF-kB SEAP reporter activity, fold change vs agonist alone; higher = enhanced NF-kB activity
# Method in brief: as §1
# RAW-Dual [3] = experiment: NF-kB SEAP reporter activity, fold change vs agonist alone; cytotoxicity flag (confluency mask): cytotoxic (confluency <70% of control); higher = enhanced NF-kB activity
# Method in brief: as §1
# [4] = agonist: ODN 1826 (TLR9) 0.5 ug/mL
# [5] = agonist: Pam2CSK4 (TLR2/6) 0.1 ug/mL
# [6] = agonist: Pam3CSK4 (TLR2/1) 0.1 ug/mL
# [7] = library stock concentration (final ~1000-fold dilution): 10 mM, cytotoxicity flag (confluency mask): not cytotoxic, agonist: Imiquimod (TLR7) […]
# [8] = library stock concentration (final ~1000-fold dilution): 10 mM, cytotoxicity flag (confluency mask): not cytotoxic, agonist: MPLA (TLR4) […]
# [9] = library stock concentration (final ~1000-fold dilution): 10 mM, cytotoxicity flag (confluency mask): cytotoxic (confluency <70% of control), agonist: Imiquimod (TLR7) […]
# [10] = library stock concentration (final ~1000-fold dilution): 10 mM, cytotoxicity flag (confluency mask): cytotoxic (confluency <70% of control), agonist: MPLA (TLR4) […]
smiles,measurement,setting,value
Cc1cc(C)c2c(c1)C(N(Cc1cc(C(F)(F)F)cc(C(F)(F)F)c1)c1nnn(C)n1)CCCN2CC1CCC(C(=O)O)CC1 (stereo not drawn) (library stock concentration (final ~1000-fold dilution): 10 mM),NF-kB SEAP reporter activity,RAW-Dual [1]; agonist: LPS (TLR4) 0.1 ug/mL,0.632
same,NF-kB SEAP reporter activity,RAW-Dual [1]; [4],0.635
same,NF-kB SEAP reporter activity,RAW-Dual [1]; [5],0.484
same,NF-kB SEAP reporter activity,RAW-Dual [1]; [6],0.444
Cc1cc(C)c2c(c1)C(N(Cc1cc(C(F)(F)F)cc(C(F)(F)F)c1)c1nnn(C)n1)CCCN2CC1CCC(C(=O)O)CC1 (stereo not drawn),NF-kB SEAP reporter activity,RAW-Dual [2]; [7],0.911
same,NF-kB SEAP reporter activity,RAW-Dual [2]; [8],1.14
CC(C)CC(NC(=O)C(NC(=O)c1cccc(-c2ccccc2)n1)C(C)O)B(O)O (stereo not drawn) (library stock concentration (final ~1000-fold dilution): 10 mM),NF-kB SEAP reporter activity,RAW-Dual [1]; agonist: LPS (TLR4) 0.1 ug/mL,0.629
same,NF-kB SEAP reporter activity,RAW-Dual [1]; [4],1.53
same,NF-kB SEAP reporter activity,RAW-Dual [1]; [5],0.976
same,NF-kB SEAP reporter activity,RAW-Dual [1]; [6],0.594
CC(C)CC(NC(=O)C(NC(=O)c1cccc(-c2ccccc2)n1)C(C)O)B(O)O (stereo not drawn),NF-kB SEAP reporter activity,RAW-Dual [2]; [7],2.29
same,NF-kB SEAP reporter activity,RAW-Dual [2]; [8],0.997
CCOC(=O)/C=C/c1ccc(O)c(OC)c1 (library stock concentration (final ~1000-fold dilution): 10 mM),NF-kB SEAP reporter activity,RAW-Dual [1]; agonist: LPS (TLR4) 0.1 ug/mL,0.998
same,NF-kB SEAP reporter activity,RAW-Dual [1]; [4],1.03
same,NF-kB SEAP reporter activity,RAW-Dual [1]; [5],0.959
same,NF-kB SEAP reporter activity,RAW-Dual [1]; [6],1.07
CCOC(=O)/C=C/c1ccc(O)c(OC)c1,NF-kB SEAP reporter activity,RAW-Dual [2]; [7],1.08
same,NF-kB SEAP reporter activity,RAW-Dual [2]; [8],1.2
COc1cc2nccc(Oc3ccc(NC(=O)Nc4ccc(F)cc4F)c(F)c3)c2cc1OC,NF-kB SEAP reporter activity,RAW-Dual [2]; [9],0.799
same,NF-kB SEAP reporter activity,RAW-Dual [2]; [10],0.975
COc1cc2nccc(Oc3ccc(NC(=O)Nc4ccc(F)cc4F)c(F)c3)c2cc1OC (library stock concentration (final ~1000-fold dilution): 10 mM),NF-kB SEAP reporter activity,RAW-Dual [3]; agonist: LPS (TLR4) 0.1 ug/mL,0.806
same,NF-kB SEAP reporter activity,RAW-Dual [3]; [4],0.587
same,NF-kB SEAP reporter activity,RAW-Dual [3]; [5],0.463
same,NF-kB SEAP reporter activity,RAW-Dual [3]; [6],0.717
COc1ncc(-c2ccc3nccc(-c4ccnnc4)c3c2)cc1NS(=O)(=O)c1ccc(F)cc1F (library stock concentration (final ~1000-fold dilution): 10 mM),NF-kB SEAP reporter activity,RAW-Dual [1]; agonist: LPS (TLR4) 0.1 ug/mL,6.18
same,NF-kB SEAP reporter activity,RAW-Dual [1]; [4],0.959
same,NF-kB SEAP reporter activity,RAW-Dual [1]; [5],2.26
same,NF-kB SEAP reporter activity,RAW-Dual [1]; [6],0.801
COc1ncc(-c2ccc3nccc(-c4ccnnc4)c3c2)cc1NS(=O)(=O)c1ccc(F)cc1F,NF-kB SEAP reporter activity,RAW-Dual [2]; [7],0.912
same,NF-kB SEAP reporter activity,RAW-Dual [2]; [8],0.957
CC1CNCCCN1S(=O)(=O)c1cccc2cncc(F)c12.Cl.O.O (stereo not drawn),NF-kB SEAP reporter activity,RAW-Dual [2]; [7],1.01
same,NF-kB SEAP reporter activity,RAW-Dual [2]; [8],1.08
CC1CNCCCN1S(=O)(=O)c1cccc2cncc(F)c12.Cl.O.O (stereo not drawn) (library stock concentration (final ~1000-fold dilution): 10 mM),NF-kB SEAP reporter activity,RAW-Dual [1]; agonist: LPS (TLR4) 0.1 ug/mL,1.11
same,NF-kB SEAP reporter activity,RAW-Dual [1]; [4],0.99
same,NF-kB SEAP reporter activity,RAW-Dual [1]; [5],1.27
same,NF-kB SEAP reporter activity,RAW-Dual [1]; [6],1.5
COC(=O)NC(C(=O)N1CCCC1c1ncc(-c2ccc(-c3ccc(-c4cnc(C5CCCN5C(=O)C(NC(=O)OC)C(C)C)[nH]4)cc3)cc2)[nH]1)C(C)C.Cl.Cl (stereo not drawn) (library stock concentration (final ~1000-fold dilution): 10 mM),NF-kB SEAP reporter activity,RAW-Dual [1]; agonist: LPS (TLR4) 0.1 ug/mL,1.85
same,NF-kB SEAP reporter activity,RAW-Dual [1]; [4],0.91
same,NF-kB SEAP reporter activity,RAW-Dual [1]; [5],1.02
same,NF-kB SEAP reporter activity,RAW-Dual [1]; [6],0.606
COC(=O)NC(C(=O)N1CCCC1c1ncc(-c2ccc(-c3ccc(-c4cnc(C5CCCN5C(=O)C(NC(=O)OC)C(C)C)[nH]4)cc3)cc2)[nH]1)C(C)C.Cl.Cl (stereo not drawn),NF-kB SEAP reporter activity,RAW-Dual [2]; [8],1.76
CC(C)CN(CC(O)C(Cc1ccccc1)NC(=O)OC1CCOC1)S(=O)(=O)c1ccc(N)cc1 (stereo not drawn) (library stock concentration (final ~1000-fold dilution): 10 mM),NF-kB SEAP reporter activity,RAW-Dual [1]; agonist: LPS (TLR4) 0.1 ug/mL,1.41
same,NF-kB SEAP reporter activity,RAW-Dual [1]; [4],1.74
same,NF-kB SEAP reporter activity,RAW-Dual [1]; [5],1.45
same,NF-kB SEAP reporter activity,RAW-Dual [1]; [6],1.32
CC(C)CN(CC(O)C(Cc1ccccc1)NC(=O)OC1CCOC1)S(=O)(=O)c1ccc(N)cc1 (stereo not drawn),NF-kB SEAP reporter activity,RAW-Dual [2]; [7],1.3
same,NF-kB SEAP reporter activity,RAW-Dual [2]; [8],1.6
CC1CCOC2Cn3cc(C(=O)NCc4ccc(F)cc4F)c(=O)c(O)c3C(=O)N12 (stereo not drawn),NF-kB SEAP reporter activity,"RAW-Dual [2]; library stock concentration (final ~1000-fold dilution): 2 mM, cytotoxicity flag (confluency mask): not cytotoxic, agonist: MPLA (TLR4) […]",0.994
same,NF-kB SEAP reporter activity,RAW-Dual [2]; [7],1.18
same,NF-kB SEAP reporter activity,RAW-Dual [2]; [8],0.999
CC1CCOC2Cn3cc(C(=O)NCc4ccc(F)cc4F)c(=O)c(O)c3C(=O)N12 (stereo not drawn) (library stock concentration (final ~1000-fold dilution): 2 mM),NF-kB SEAP reporter activity,RAW-Dual [1]; agonist: LPS (TLR4) 0.1 ug/mL,1.23
same,NF-kB SEAP reporter activity,RAW-Dual [1]; [4],0.967
same,NF-kB SEAP reporter activity,RAW-Dual [1]; [5],0.958
same,NF-kB SEAP reporter activity,RAW-Dual [1]; [6],0.873
CC1CCOC2Cn3cc(C(=O)NCc4ccc(F)cc4F)c(=O)c(O)c3C(=O)N12 (stereo not drawn) (library stock concentration (final ~1000-fold dilution): 10 mM),NF-kB SEAP reporter activity,RAW-Dual [1]; agonist: LPS (TLR4) 0.1 ug/mL,0.989
same,NF-kB SEAP reporter activity,RAW-Dual [1]; [4],0.999
same,NF-kB SEAP reporter activity,RAW-Dual [1]; [5],1.09
same,NF-kB SEAP reporter activity,RAW-Dual [1]; [6],0.921
CCOC(=O)C(CCc1ccccc1)NC1CCc2ccccc2N(CC(=O)O)C1=O.Cl (stereo not drawn),NF-kB SEAP reporter activity,RAW-Dual [2]; [7],0.99
same,NF-kB SEAP reporter activity,RAW-Dual [2]; [8],0.958
CCOC(=O)C(CCc1ccccc1)NC1CCc2ccccc2N(CC(=O)O)C1=O.Cl (stereo not drawn) (library stock concentration (final ~1000-fold dilution): 10 mM),NF-kB SEAP reporter activity,RAW-Dual [1]; agonist: LPS (TLR4) 0.1 ug/mL,0.997
same,NF-kB SEAP reporter activity,RAW-Dual [1]; [4],0.98
same,NF-kB SEAP reporter activity,RAW-Dual [1]; [5],1.03
same,NF-kB SEAP reporter activity,RAW-Dual [1]; [6],0.994
COC(=O)Nc1nc2ccc(C(=O)c3cccs3)cc2[nH]1 (library stock concentration (final ~1000-fold dilution): 10 mM),NF-kB SEAP reporter activity,RAW-Dual [3]; agonist: LPS (TLR4) 0.1 ug/mL,2.52
same,NF-kB SEAP reporter activity,RAW-Dual [3]; [4],3.14
same,NF-kB SEAP reporter activity,RAW-Dual [3]; [5],1.85
same,NF-kB SEAP reporter activity,RAW-Dual [3]; [6],1.76
CCCS(=O)c1ccc2nc(NC(=O)OC)[nH]c2c1 (stereo not drawn),NF-kB SEAP reporter activity,RAW-Dual [2]; [7],1.04
same,NF-kB SEAP reporter activity,RAW-Dual [2]; [8],0.808
CCCS(=O)c1ccc2nc(NC(=O)OC)[nH]c2c1 (stereo not drawn) (library stock concentration (final ~1000-fold dilution): 10 mM),NF-kB SEAP reporter activity,RAW-Dual [1]; agonist: LPS (TLR4) 0.1 ug/mL,1.06
same,NF-kB SEAP reporter activity,RAW-Dual [1]; [4],0.948
same,NF-kB SEAP reporter activity,RAW-Dual [1]; [5],1.05
same,NF-kB SEAP reporter activity,RAW-Dual [1]; [6],1.09
COC(=O)Nc1nc2ccc(C(=O)c3cccs3)cc2[nH]1,NF-kB SEAP reporter activity,RAW-Dual [2]; [9],2.68
same,NF-kB SEAP reporter activity,RAW-Dual [2]; [10],2.1
CC(C(=O)O)c1ccc(C(=O)c2cccs2)cc1 (stereo not drawn),NF-kB SEAP reporter activity,RAW-Dual [2]; [7],0.601
same,NF-kB SEAP reporter activity,RAW-Dual [2]; [8],0.825
